Most compounds without a hit are left out; they make up all but 4.2% or so of the library.
PrPC surface inh: reduces human prion protein on the cell surface; cell surface PrPC, TR-FRET read-out; P04156; 370,000 compounds, 0.43% hits; inhibition, % at 13.8 µM; in the data active = inhibition above about 24%
GDH-TPI counter: counter-screen for M. tuberculosis FBA inhibitors: GDH-TPI coupled enzymes. inhibition, % at 4.8 µM. 360,000 compounds, 1.2% hits. GDH-TPI coupled enzyme counterscreen, NADH absorbance. AID 588335; in the data active = inhibition above about 30%
BJeLR viability: kills HRASV12-expressing BJeLR cells. 300,000 compounds, 0.17% hits. BJeLR (HRASV12) viability, CellTiter-Glo ATP luminescence, 48 h. inhibition, % (concentration not given with the values); in the data active = inhibition above about 50%
Mtb FBA inh: inhibits M. tuberculosis FBA enzyme | P9WQA3 | purified M. tuberculosis FBA, fluorescence read-out | inhibition, % at 1 µM | 360,000 compounds, 2.3% hits; in the data active = inhibition above about 27%
Target sequence (P9WQA3 whole entry, looked up): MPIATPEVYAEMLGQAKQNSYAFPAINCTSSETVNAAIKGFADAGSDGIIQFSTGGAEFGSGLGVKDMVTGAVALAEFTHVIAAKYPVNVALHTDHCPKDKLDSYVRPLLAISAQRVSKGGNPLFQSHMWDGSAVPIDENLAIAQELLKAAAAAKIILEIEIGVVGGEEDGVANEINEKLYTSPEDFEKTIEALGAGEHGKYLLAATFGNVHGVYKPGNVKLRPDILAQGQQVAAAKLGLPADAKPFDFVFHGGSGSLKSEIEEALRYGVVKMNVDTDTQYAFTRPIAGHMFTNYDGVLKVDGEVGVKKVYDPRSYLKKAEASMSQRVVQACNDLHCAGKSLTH
RecA splice inh: inhibitors of M. tuberculosis RecA intein splicing; P9WHJ3; cell-free RecA intein splicing, fluorescence; inhibition, % (concentration not given with the values); 290,000 compounds, 0.75% hits; in the data active = inhibition above about 30%
Hits are given with their value; n = inactive; x = no result shown; + = active, no number.

SMILES	PrPC surface inh	GDH-TPI counter	BJeLR viability	Mtb FBA inh	RecA splice inh
CC(C)Oc1ccc(S(=O)(=O)N2CCCCCC2)c2ccccc12	n	x	x	x	x
Cc1ccc(CN2CCCCC(NC(=O)Nc3cccc(F)c3)C2=O)cc1 (centres undefined)	n	x	x	x	x
COc1ccc(S[C@]2(C(=O)N(C)C)CC(=O)N(c3ccccc3)[C@@H]2c2ccc(OC)cc2)cc1	n	x	x	x	x
COc1ccc(/C=N/NC(=O)c2nc(-c3ccccc3)n(-c3ccccc3)n2)c(O)c1	n	n	n	n	n
CC(=O)NC(C)C(=O)N1CCCC1C(=O)N1CCCC1C(=O)NC(C)C(=O)NC1C(=O)NC(CC(C)C)C(=O)NC2CCCCNC(=O)CCC(C(=O)NC(Cc3ccc(O)cc3)C(=O)O)NC(=O)C3CCC(=O)OCC(NC(=O)C4CCCN4C(=O)C(Cc4c[nH]c5ccccc45)NC2=O)C(=O)NC(CC(=O)OC1C)C(=O)NC(Cc1c[nH]c2ccccc12)C(=O)N3 (centres undefined)	n	x	x	x	x
Cc1cc(=O)oc2cc(OC(=O)C3CCN(C(=O)c4ccc(F)cc4)CC3)ccc12	n	n	n	148	n
Cc1cccc(NC(=O)c2cnc3sccn3c2=O)n1	n	33	n	n	n
COc1cc2nc3occc3c(OC)c2cc1OC	n	n	n	n	n
N#C/C(=C\c1ccccc1)C(=O)NC1CC1	n	n	n	n	n
CCc1cc2c(=O)c(-c3nc4ccccc4n3C)c(C)oc2c(CN2CCN(C)CC2)c1O	x	x	n	x	n
Cc1nn(C)c(C)c1/C=C(\C#N)S(=O)(=O)c1ccc(F)cc1	n	33	x	n	x
COCCCNC(=S)Nc1cc2oc3ccccc3c2cc1OC	n	n	n	n	n
CCN(CC)Cc1c(O)c(Cl)cc2c(C)c(C)c(=O)oc12	n	n	n	x	n
CC(C)(O)[C@H]1Cc2cc3ccc(=O)oc3cc2O1	n	n	n	+	n
COc1ccc(OCC(=O)NC(=S)Nc2ccc(S(=O)(=O)Nc3cc(C)on3)cc2)cc1	n	n	n	n	n
O=C(Nc1cccnc1Cl)c1cc2c(s1)-c1ccccc1OC2	n	n	n	153	n
CCOC(=O)c1nc2nc(-c3cccs3)cc(C(F)(F)F)n2n1	n	n	n	114	n
COc1ccc(C2CC(c3ccccc3Cl)=NN2c2ccc(S(N)(=O)=O)cc2)cc1 (centres undefined)	n	n	x	174	x
COC(=O)[C@]12C[C@H](CC(=O)NCC34CC5CC(CC(C5)C3)C4)C(=O)N(Cc3ccco3)C1=C[C@H](C(C)(C)C)O[C@@H]2C	n	x	x	x	x
N=C(N)SCc1nc2ccccc2c(=O)n1-c1ccccc1	n	n	n	n	n
COc1ccc2cc3cc(C(=O)NCc4ccc5c(c4)OCO5)oc3nc2c1	n	37	n	n	n
COc1cccc(N2CCN(c3ncnc4c3cnn4-c3ccc(C)cc3C)CC2)c1	34	n	n	n	n
Cc1ccc2[nH]c3c(=O)n4c(nc3c2c1)SCC4	n	n	n	n	n
COC(=O)[C@@H]1[C@@H](C(=O)OC)C2(c3ccccc3-c3ccccc32)N(c2ccc(Cl)cc2)N1C#N	n	n	n	n	51
CCCCNS(=O)(=O)CC1NCc2cc(OC)ccc21 (centres undefined)	n	x	x	x	x
SMILES	PrPC surface inh	GDH-TPI counter	BJeLR viability	Mtb FBA inh	RecA splice inh
Cc1cc(=O)oc2cc(O)cc(OCc3ccccc3)c12	n	31	x	+	x
O=C(NCCc1ccccc1)OCc1cn(Cc2cc(F)ccc2F)nn1	n	x	x	x	x
COc1ccc(-c2cn3cccnc3n2)cc1NC(=O)c1cccs1	n	n	n	n	n
CC(Oc1ccc2c(c1)oc(=O)c1ccccc12)C(=O)NCC1CCC(C(=O)O)CC1 (centres undefined)	n	n	n	129	n
O=c1[nH]cnc2sc3c(c12)CN(Cc1ccccc1)CC3	x	n	n	52	n
CCOc1ccc(-c2cc(C(=O)O)c3ccccc3n2)cc1	n	n	n	+	n
COc1cc(/C=N/Nc2ncnc3sc4c(c23)CCC4)ccc1O	n	47	n	n	x
COC(=O)[C@@]12CCCCC=C1N(CCc1ccc(Cl)cc1)C(=O)[C@H]2CC(=O)NCC1CCCCC1	n	x	x	x	x
Cc1ccn2c(=O)c(NC(=O)c3ccc4c(c3)OCO4)c(C)nc2c1	n	31	x	n	x
O=c1oc2cc(O)ccc2c2c1CCCC2	n	n	n	+	n
c1ccc2c(c1)NC1(CCCCC1)n1c-2nc2ccccc21	n	n	n	153	n
COC(=O)c1cc2c(c3c4cc(OC)ccc4n(S(=O)(=O)c4ccc(OC)cc4)c13)C(=O)N(Cc1ccc(C(F)(F)F)cc1)C2	n	x	x	x	x
Cc1ccc(C2=CCN(C)C(=O)N2c2ccccc2)cc1	n	x	x	x	x
COCCNc1oc(/C=C/c2ccccc2)nc1C#N	n	n	n	x	n
O=C(Nc1nc2ccccc2[nH]1)c1ccccc1F	n	n	85	n	n

Compound activity (PubChem BioAssay)
